Assay results as given in ChEMBL document CHEMBL4513216, “Probing the Open Global Health Chemical Diversity Library for Multistage-Active Starting Points for Next-Generation Antimalarials” (ACS Infect Dis, 2020).
In all, about 69,000 compounds went through this assay and about 8,600 (12%) showed an effect of 50% or more. For the sample, strong results were picked, then their nearest neighbours and some compounds at random.

tested on: Plasmodium berghei; test: Screen against P. berghei liver stage (PbLuc), transformed with Luciferase, at 10uM; assay type: functional, HepG2; conditions: tested at 10 uM

| Structure (SMILES) | INHIBITION |
| --- | --- |
| O=C(Nc1ccccc1)C1=NOC2(CCCNC2)C1 (stereo not drawn) | -4.02% |
| N#Cc1cccc(OCCN2CCCC2C(=O)N2CCSCC2)c1 (stereo not drawn) | 55.3% |
| Cc1nc([C@H]2C[C@@H]3CCN(Cc4ccc5c(c4)OCO5)C[C@H]3O2)no1 | 59.3% |
| CC(C)c1cc(N2CCC(NS(C)(=O)=O)C2)nc(C(C)C)n1 (stereo not drawn) | 49.6% |
| COCc1ccc(C(=O)N2CCCN(Cc3cscn3)CC2)cc1 | 27.4% |
| O=C(NC1CC1)C(c1ccccc1)N1CCN(Cc2ccc(Cl)s2)CC1 (stereo not drawn) | -65% |
| O=C(c1ccncc1)N1C[C@@H]2CCN(c3cccnc3)C[C@@H]2C1 | 47.4% |
| O=C(Cc1ccccc1F)N1CCN(Cc2noc(C3CC3)n2)CC1 | 52.3% |
| CC1CN(C)CCN1C(=O)c1cnc2onc(CC(C)(C)C)c2c1 (stereo not drawn) | 53.9% |
| Cc1ccc(C(=O)Nc2cn[nH]c2)cc1F | 0.5% |
| O=C1N(CCc2ccccc2)CCCC12CCN(C(CO)CO)C2 (stereo not drawn) | -33.9% |
| COc1ccc(CN(C(=O)C2CCCOC2)c2ccncc2)cc1 (stereo not drawn) | 66.3% |
| CC(C)n1cnnc1CN(C)C(=O)c1ccccc1-n1cncn1 | 31.7% |
| O=C1NC2(CCN(Cc3nccs3)CC2)CC1c1ccncc1 (stereo not drawn) | 48.9% |
| CCc1nnc2n1CCN(C(=O)c1ccc3c(c1)[nH]c(=O)n3C)C2 | 8.38% |
| CN1CCOC[C@H]1c1nc(-c2cccc(F)c2)c[nH]1 | 9.51% |
| Cc1ccc(-c2nc(CN3CCC(C(=O)N(C)C)CC3)cs2)o1 | 39.5% |
| Cc1ccc(Oc2ncccc2CNC(=O)NC2CCCCC2)cn1 | 19.4% |
| Cc1csc2c(N3CCC(NCCc4ccnn4C)CC3)ncnc12 | 53.6% |
| COc1cc(N2CCC3(CC2)CN(S(C)(=O)=O)c2ccccc23)ncn1 | 46.4% |
| Cc1noc(C2CCN(Cn3cc(Br)cn3)CC2)n1 | -47% |
| Cc1nc(CC(=O)NCc2csc(N3CCCC3)n2)cs1 | 70.3% |
| Cc1cnc(C)c(-c2cc(O)c3c(c2)CN(c2ncccn2)CCO3)n1 | 53% |
| O=S1(=O)c2cnccc2OC(COc2ccccc2)CN1CC1CC1 (stereo not drawn) | 22.2% |
| Cc1cccc(C2(CNC(=O)CCN3C(=O)CCC3=O)CCCC2)c1 | 36.4% |

| Structure (SMILES) | INHIBITION |
| --- | --- |
| Cc1c[nH]nc1C1CCN(c2cnccn2)C1 (stereo not drawn) | 9.745% |
| O=c1c2cccc(C(F)(F)F)c2ncn1C1CCNC1 (stereo not drawn) | 53.6% |
| O=S(=O)(N1CCOCC1)N1CCOC(CCc2ccccc2)C1 (stereo not drawn) | -23.4% |
| Cc1nnc(NC(=O)NCCN(C(=O)OC(C)(C)C)C2CC2)s1 | 4.34% |
| CC(Nc1nccc(CCC(F)(F)F)n1)c1nc(-c2ccccn2)no1 (stereo not drawn) | 21.2% |
| c1cncc(C2=NOC3(CCN(Cc4c[nH]c5ccccc45)CC3)C2)c1 | 44.1% |
| COc1cc2c(c(OC)c1OC)CCN(CCn1cncn1)CC2 | 52.6% |
| CN(Cc1nccn1C)C1CCCN(Cc2noc(C3CC3)n2)C1 (stereo not drawn) | -25.8% |
| COCCNC(=O)[C@H]1C[C@@H]2CCN(c3ncccn3)C[C@H]2O1 | -56.7% |
| CO[C@H]1CCN(Cc2cccc(C)n2)[C@@H]2CN(Cc3cccnc3)C[C@H]12 | 30.1% |
| Cc1nn(C)c(N(C)C)c1CNCCC(=O)NC1CCCC1 | 64.8% |
| CN1CCO[C@@H]2CN(S(=O)(=O)c3cccs3)CC[C@@H]2C1 | 28.5% |
| CCOC(=O)CSc1nnc([C@@H](N)CC(C)C)o1 | 12.3% |
| Cn1cnc2c1CCN(Cc1nc(-c3ccco3)no1)C2 | 45.1% |
| Cn1ccnc1C(=O)NC[C@H]1OC[C@@H]2CCN(S(C)(=O)=O)C[C@@H]21 | 52.1% |
| CC1CN(Cc2ccc(-n3cccn3)cc2)CCO1 (stereo not drawn) | -15.5% |
| CCS(=O)(=O)N1CC[C@H]2OCC[C@@]2(c2nnc(C)o2)C1 | 34.6% |
| CCCc1nc(C(C)(C)NC(=O)C2CC(=O)N(CC(C)C)C2)no1 (stereo not drawn) | -5.25% |
| Cc1sc(-n2cnnn2)c(C(=O)NC(C)C)c1C | 21.2% |
| CC(C)CCOCCNC(=O)Nc1ccc(F)c(C(N)=O)c1 | -25.9% |
| O=C1NC2(CCCN(C(=O)CCn3cccn3)C2)Oc2ccccc21 (stereo not drawn) | 10.385% |
| Cc1ncoc1C(=O)N1CC[C@@]2(C[C@H](NS(C)(=O)=O)CCO2)C1 | 35.7% |
| CNS(=O)(=O)c1ccc(C)c(C(=O)NCCNc2ncccn2)c1 | -7.81% |
| CC(NCCNS(=O)(=O)c1cccc(Cl)c1)C1CCOCC1 (stereo not drawn) | 67.1% |
| CCn1cnnc1CNC(=O)N(C)C(C)c1cccs1 (stereo not drawn) | -41.1% |

| Structure (SMILES) | INHIBITION |
| --- | --- |
| COc1ccccc1C1CC(=O)Nc2c1c(=O)[nH]n2C1CCCC1 (stereo not drawn) | 11.7% |
| O=C(C1=CCCC1)N1C[C@@H]2COC[C@]2(COc2cccnc2)C1 | 33% |
| Cc1cnn(CC2CCCN2CCCS(C)(=O)=O)c1 (stereo not drawn) | 13.3% |
| Cc1nc(CCNC(=O)NC2CCCc3c2cnn3CCO)cs1 (stereo not drawn) | 26.9% |
| CCn1cc(NC(=O)NCC(C)N(C)C2CC2)cn1 (stereo not drawn) | -62.8% |
| CC(=O)NCc1ccc(-c2ccccc2C(=O)O)cn1 | -24.5% |
| CNC(=O)c1cc2c(nc1N(C)C)CCN(C)CC2 | 13.3% |
| Cc1ccc(OCC2CCCN(C(=O)CCn3ccccc3=O)C2)cc1 (stereo not drawn) | 18.5% |
| CC(c1nc(C2CC2)no1)N1CCN(Cc2noc(C3CC3)n2)CC1 (stereo not drawn) | 51.1% |
| Nc1nnnn1NCc1cccc2ccccc12 | 23.4% |
| Cc1cc(NCCNS(C)(=O)=O)nc2cc3c(cc12)CCC3 | -6.88% |
| CNC(=O)c1nc(COc2c(C)occc2=O)no1 | -11.9% |
| Fc1cccc(-c2nnn3c2COCC(CNCc2nccs2)C3)c1 (stereo not drawn) | 47.5% |
| C[C@@H](NC(=O)c1cccs1)c1onc(-c2cccnc2)c1C(=O)O | -20.8% |
| CN(Cc1ccccc1F)C(=O)COC(=O)c1cc(Cl)c[nH]1 | 29.9% |
| O[C@H]1CN(CCCOc2ccccc2F)CC[C@@]12CCCO2 | 6.485% |
| Cc1c(F)cccc1S(=O)(=O)Nc1noc(C(C)C)n1 | 10.2% |
| Nc1no[n+]([O-])c1C(=O)NCc1cccnc1 | 42.8% |
| CCCNC(=O)c1cc2c(s1)CCN2C(=O)c1ccccc1 | -27% |
| O=C(c1cc(-n2cnnn2)ccc1Cl)N1CCOCC1 | 30.8% |
| Nc1nccnc1C1CN(Cc2ccc(OCC(=O)O)cc2)CCO1 (stereo not drawn) | -22.5% |
| CC(C)CCN1CCN(C(=O)c2c[nH]nn2)CC1 | -0.275% |
| O=C(c1nc(COc2ccc3c(c2)OCO3)no1)N1CCCC1 | 13.4% |
